PubChem BioAssay
Where a name gives a salt, the structure may show the parent alone. Values without a mark were called inactive. The source made the active and inactive calls.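 How the source made its calls, unless noted: active means luciferase signal above three times the same-plate solvent-only control wells; inactive means the rest.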 Peptide text beside a SMILES is read from it. * marks the point of attachment. Tfa = O=C(C(F)(F)F)*

Tests used:
[1] = molecular target: Mitogen-activated protein kinase 7 (Homo sapiens) (UniProt Q13164); test: ERK5 transactivation activators in reporter cells, primary screen, cell-based, HTS (AID 1508626); conditions: HeLa Gal4-ERK5 transactivation, 18 h, at 5 µM, active compounds read high;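 further: luciferase driven by Gal4-ERK5 fusion binding five Gal4 sites before minimal TATA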
Mitogen-activated protein kinase 7 (Homo sapiens), sequence (Q13164 whole entry, looked up, the tested form may be a part): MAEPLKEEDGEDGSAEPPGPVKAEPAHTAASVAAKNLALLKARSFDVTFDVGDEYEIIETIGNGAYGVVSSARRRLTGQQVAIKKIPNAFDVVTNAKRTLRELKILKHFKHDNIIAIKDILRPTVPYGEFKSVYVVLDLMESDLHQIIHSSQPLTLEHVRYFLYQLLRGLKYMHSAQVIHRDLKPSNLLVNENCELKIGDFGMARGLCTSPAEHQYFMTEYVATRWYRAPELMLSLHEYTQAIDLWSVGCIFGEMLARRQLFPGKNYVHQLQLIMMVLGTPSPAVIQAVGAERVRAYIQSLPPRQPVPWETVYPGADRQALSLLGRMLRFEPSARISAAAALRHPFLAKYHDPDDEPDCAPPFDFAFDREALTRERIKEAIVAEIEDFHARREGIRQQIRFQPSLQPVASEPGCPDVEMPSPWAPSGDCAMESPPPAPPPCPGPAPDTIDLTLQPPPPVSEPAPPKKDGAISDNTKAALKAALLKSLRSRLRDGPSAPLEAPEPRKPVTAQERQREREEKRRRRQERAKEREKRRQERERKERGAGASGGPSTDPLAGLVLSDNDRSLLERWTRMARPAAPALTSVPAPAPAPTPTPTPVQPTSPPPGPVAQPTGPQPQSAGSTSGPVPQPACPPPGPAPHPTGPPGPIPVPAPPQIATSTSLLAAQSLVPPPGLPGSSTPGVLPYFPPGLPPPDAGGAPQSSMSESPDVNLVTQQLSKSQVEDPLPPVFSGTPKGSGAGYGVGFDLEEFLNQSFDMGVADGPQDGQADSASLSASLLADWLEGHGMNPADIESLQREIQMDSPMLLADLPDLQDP

[2] = molecular target: NAD(+) hydrolase SARM1 (Homo sapiens) (UniProt Q6SZW1); test: SARM1 TIR NADase inhibitors, cell lysate, NAD-Glo luminescence (AID 1508614;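 active means compound whose remaining NAD level is above about 45 nM, limit read from the data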;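 further: higher remaining NAD means stronger inhibition of SARM1 NADase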); conditions: SAM-TIR HEK293T lysate NADase, at 1 µM, active compounds read high
NAD(+) hydrolase SARM1 (Homo sapiens), sequence (Q6SZW1 whole entry, looked up): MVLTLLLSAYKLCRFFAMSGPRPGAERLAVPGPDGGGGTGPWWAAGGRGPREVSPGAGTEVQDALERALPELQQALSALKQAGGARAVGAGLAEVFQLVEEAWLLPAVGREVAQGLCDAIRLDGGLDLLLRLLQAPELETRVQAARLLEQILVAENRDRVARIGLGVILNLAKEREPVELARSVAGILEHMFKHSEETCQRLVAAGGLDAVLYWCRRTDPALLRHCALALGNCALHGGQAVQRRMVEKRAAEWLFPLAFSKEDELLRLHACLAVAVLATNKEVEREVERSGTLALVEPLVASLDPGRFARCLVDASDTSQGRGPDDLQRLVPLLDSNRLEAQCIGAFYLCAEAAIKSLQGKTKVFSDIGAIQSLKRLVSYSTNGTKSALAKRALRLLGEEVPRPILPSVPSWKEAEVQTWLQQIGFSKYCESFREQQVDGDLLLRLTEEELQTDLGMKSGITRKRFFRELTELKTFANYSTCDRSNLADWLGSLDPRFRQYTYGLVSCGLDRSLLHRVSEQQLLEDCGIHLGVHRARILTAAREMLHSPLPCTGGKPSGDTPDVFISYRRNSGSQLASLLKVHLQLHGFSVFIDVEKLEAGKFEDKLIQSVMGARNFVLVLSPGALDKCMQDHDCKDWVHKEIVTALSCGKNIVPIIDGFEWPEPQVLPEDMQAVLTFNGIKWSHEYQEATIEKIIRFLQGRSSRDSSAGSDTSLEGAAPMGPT

OC[C@H]1O[C@H]([S-])[C@H](O)[C@@H](O)[C@@H]1O.[Au+]
luciferase signal [1]: 68 AU

CCCCC/C=C/CCC(=O)N[C@H]1[C@H](Oc2c3cc4cc2Oc2ccc(cc2Cl)[C@@H](O[C@@H]2O[C@H](CO)[C@@H](O)[C@H](O)[C@H]2NC(C)=O)[C@@H]2NC(=O)[C@H](NC(=O)[C@@H]4NC(=O)[C@H]4NC(=O)C(Cc5ccc(c(Cl)c5)O3)NC(=O)[C@@H](N)c3ccc(O)c(c3)Oc3cc(O)cc4c3)c3ccc(O)c(c3)-c3c(OC4O[C@H](CO)[C@@H](O)[C@H](O)[C@@H]4O)cc(O)cc3[C@@H](C(=O)O)NC2=O)O[C@H](CO)[C@@H](O)[C@@H]1O (stereo partly drawn)
luciferase signal [1]: 52 AU

O=C(O)/C=C/c1ccccc1
luciferase signal [1]: 52 AU

CC1=C2[C@H](/C=C(\C)C(=O)O)CC[C@@H](C)[C@H]2CC1
luciferase signal [1]: 68 AU

O=c1c(O)c(-c2ccc(O)cc2)oc2ccccc12
luciferase signal [1]: 76 AU

CC(=O)OCC(=O)[C@@]1(O)[C@@H](C)C[C@H]2[C@@H]3CCC4=CC(=O)C=C[C@]4(C)[C@@]3(F)[C@@H](O)C[C@@]21C
remaining NAD [2]: 10 nM | luciferase signal [1]: 132 AU

COc1ccc(/C=C/C(=O)c2ccc(O)cc2O)cc1OC
luciferase signal [1]: 60 AU

C=CCCCCCCCCCCCC(O)CC(O)CO (stereo not drawn)
luciferase signal [1]: 220 AU (active)

CO[C@H]1C[C@@H]2CC[C@@H](C)[C@@](O)(O2)C(=O)C(=O)N2CCCC[C@H]2C(=O)O[C@H]([C@H](C)C[C@@H]2CC[C@@H](O)[C@H](OC)C2)CC(=O)[C@H](C)/C=C(\C)[C@@H](O)[C@@H](OC)C(=O)[C@H](C)C[C@H](C)\C=C/C=C/C=C/1C
remaining NAD [2]: 10 nM | luciferase signal [1]: 64 AU

CCN[C@@H]1C[C@H](N)[C@@H](O[C@H]2OC(CN)=CC[C@H]2N)[C@H](O)[C@H]1O[C@H]1OC[C@](C)(O)[C@H](NC)[C@H]1O
remaining NAD [2]: 10 nM | luciferase signal [1]: 56 AU

CN[C@@H]1[C@@H](O)[C@@H](O[C@@H]2[C@@H](O)[C@H](O[C@H]3OC(CN)=CC[C@H]3N)[C@@H](N)C[C@H]2N)OC[C@]1(C)O
remaining NAD [2]: 10 nM | luciferase signal [1]: 48 AU

CC(=O)Oc1ccc2c(c1)CC[C@@H]1[C@@H]2CC[C@]2(C)[C@@H](OC(C)=O)CC[C@@H]12
luciferase signal [1]: 8 AU

CC1(C)CC2C1CC[C@]1(C)CCC3C(C(=O)O)CC(=O)O[C@@]32C1 (stereo partly drawn)
luciferase signal [1]: 56 AU

CC(C)C(NC(=O)C(Cc1ccc(O)cc1)NC(=O)C(NC(=O)C(F)(F)F)C(C)C)C(=O)O (stereo not drawn) (Tfa-Val-Tyr-Val-OH; configuration not given here)
luciferase signal [1]: 64 AU

CCCCCCCCCCCC[C@@H](C(=O)O)[C@H](C)C(=O)O
luciferase signal [1]: 32 AU

NC(=O)CCCCC(S)CCS (stereo not drawn)
luciferase signal [1]: 32 AU

CC(=O)[C@@]12O[C@](C)(c3ccccc3)O[C@@H]1C[C@H]1[C@@H]3CCC4=CC(=O)CC[C@]4(C)[C@H]3CC[C@@]12C
remaining NAD [2]: 10 nM | luciferase signal [1]: 76 AU

CN[C@@H]1[C@H](O[C@H]2[C@H](O[C@H]3[C@H](O)[C@@H](O)[C@H](N=C(N)N)[C@@H](O)[C@@H]3N=C(N)N)O[C@@H](C)[C@]2(O)C=O)O[C@@H](CO)[C@H](O)[C@H]1O
remaining NAD [2]: 10 nM | luciferase signal [1]: 80 AU

C[C@]12C=CC(=O)C=C1CC[C@@H]1[C@@H]2[C@@H](O)C[C@@]2(C)[C@H]1CC[C@]2(O)C(=O)COP(=O)(O)O
remaining NAD [2]: 10 nM | luciferase signal [1]: 96 AU

CC(C)CCC[C@@H](C)[C@H]1CC[C@H]2[C@@H]3CC=C4CC(=O)CC[C@]4(C)[C@H]3CC[C@]12C
luciferase signal [1]: 20 AU

CO/N=C(/C(=O)N[C@@H]1C(=O)N2C(C(=O)OCOC(=O)C(C)(C)C)=C(/C=C\c3scnc3C)CS[C@H]12)c1csc(N)n1
luciferase signal [1]: 132 AU
